Hits are enriched below; roughly 5.4% of the tested compounds scored in any of these assays.
Beta apoptosis: beta cell apoptosis inhibition; INS-1E cytokine-induced death, ATP luminescence, 48 h; percent of positive-control rescue, neutral wells zero; protection from apoptosis, % (concentration not given with the values); hit rate 0.8% among 300,000;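 active means Every replicate reaches about 75%, or at least half do and their mean reaches it too, limit read from the data; inconclusive means At least half of replicates reach the limit but their mean does not; inactive means Under half of replicates reach the limit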;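 further: higher means more ATP so stronger rescue from cytokine killing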
MPTP inh: inhibitors of mitochondrial permeability transition pore; isolated mouse mitochondria, Ca2+ swelling absorbance, 30 min; inhibition, % at 10 µM; hit rate 1.4% among 360,000;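 active means inhibition of 50% or more, scaled per plate between neutral and stimulator controls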
CSC inhib: blocks cancer stem cells; inhibition, % at 7.5 µM; AID 2717; cancer stem cell-like cells viability, luminescence; hit rate 1.1% among 300,000; in the data active means inhibition above about 75%; inconclusive means no clear call, values can overlap the other calls; tested in HMLE shEcad cells
SKKanGAS inh: SKKanGAS growth inhibition; hit rate 1.3% among 300,000; inhibition, % at 7.5 µM; AID 1662; S. pyogenes SKKanGAS, kanamycin growth, BacTiter-Glo, 6 h;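 active means mean replicate score, as percent of positive control median, at least 50; inconclusive means mean below 50 but one replicate at or above 50; inactive means mean and every replicate below 50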;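 further: strain carries kanamycin resistance gene driven by streptokinase promoter and grows in 40 µg/ml kanamycin; loss of luminescence reflects streptokinase promoter inhibition or plain growth inhibition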
Calb FLC: affects C. albicans growth with fluconazole; growth inhibition, % (test concentration not listed); hit rate 0.57% among 300,000; AID 1979; C. albicans CaCi-2 (fluconazole-resistant clinical isolate) + fluconazole, Alamar Blue growth, 48 h;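 active means growth inhibition above about 58% in most replicates, limit read from the data, passing the limit was not always enough; inconclusive means exactly half the replicates above a set limit; inactive means most replicates below a set limit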;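 further: all wells also contain fluconazole at 8 µg/ml as a sub-toxic cotreatment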
Mdm2 MdmX PPI: human Mdm2/MdmX binding inhibition. SaOS-2 split-luciferase Mdm2/MdmX complementation, luminescence. inhibition, % at 8 µM. hit rate 3% among 330,000;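 active means inhibition of at least 50% at 8 µM in the primary screen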
Target sequence (O15151 whole entry, looked up): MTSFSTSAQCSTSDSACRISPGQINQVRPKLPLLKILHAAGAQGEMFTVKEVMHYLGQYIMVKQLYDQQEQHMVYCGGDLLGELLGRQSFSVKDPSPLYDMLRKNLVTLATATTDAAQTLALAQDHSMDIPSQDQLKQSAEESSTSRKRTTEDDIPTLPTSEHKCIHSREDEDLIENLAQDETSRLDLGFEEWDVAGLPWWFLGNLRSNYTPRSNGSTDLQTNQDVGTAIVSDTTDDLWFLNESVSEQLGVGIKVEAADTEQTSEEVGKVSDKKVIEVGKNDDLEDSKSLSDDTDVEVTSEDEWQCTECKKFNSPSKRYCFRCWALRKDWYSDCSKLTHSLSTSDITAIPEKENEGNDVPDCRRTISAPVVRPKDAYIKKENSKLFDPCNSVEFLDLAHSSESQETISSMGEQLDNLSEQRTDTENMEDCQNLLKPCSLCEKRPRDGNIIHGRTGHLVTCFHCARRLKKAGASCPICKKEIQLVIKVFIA
Target sequence (Q00987 whole entry, looked up): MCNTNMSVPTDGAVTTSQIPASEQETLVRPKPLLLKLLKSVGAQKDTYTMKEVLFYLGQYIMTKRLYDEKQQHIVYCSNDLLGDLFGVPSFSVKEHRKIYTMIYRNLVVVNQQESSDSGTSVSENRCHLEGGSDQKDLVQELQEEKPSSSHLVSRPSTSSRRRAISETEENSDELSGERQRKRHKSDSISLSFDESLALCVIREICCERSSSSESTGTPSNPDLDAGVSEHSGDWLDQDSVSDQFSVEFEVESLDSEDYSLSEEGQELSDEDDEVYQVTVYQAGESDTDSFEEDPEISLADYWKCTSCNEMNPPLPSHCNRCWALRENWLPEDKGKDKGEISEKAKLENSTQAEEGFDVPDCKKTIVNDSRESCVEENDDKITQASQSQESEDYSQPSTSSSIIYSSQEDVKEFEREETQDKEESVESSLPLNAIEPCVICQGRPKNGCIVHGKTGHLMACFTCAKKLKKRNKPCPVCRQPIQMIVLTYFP
Mdm2 MdmX conf: confirmation of human Mdm2/MdmX interaction inhibitors; inhibition, % at 8 µM; hit rate 55% among 10,000; AID 489028; Mdm2-MdmX binding, luminescent assay; shares compounds with Mdm2 MdmX PPI; in the data active means inhibition above about 40%
FLuc counter: full-length luciferase inhibition in Mdm2/MdmX counter-screen; shares compounds with Mdm2 MdmX PPI; SaOS-2 full-length luciferase counterscreen, luminescence; inhibition, % at 8 µM; hit rate 77% among 6,200; AID 504607;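 active means mean inhibition at 8 µM reaching about 37%, which flags the compound as non-specific, limit read from the data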;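 further: p53-null SaOS-2 cells with luciferase driven by a doxycycline-inducible promoter; compound on cells about two nights before reading with doxycycline added after day one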
A number is an active result; – = inactive; ? = inconclusive; · = not tested or not shown.

SMILES	Beta apoptosis	MPTP inh	CSC inhib	SKKanGAS inh	Calb FLC	Mdm2 MdmX PPI	Mdm2 MdmX conf	FLuc counter
CCNC(=O)C1CCCN(C(=O)c2ccco2)CC1 (stereo unspecified)	·	–	·	·	·	·	·	·
c1cc(Nc2cccc3nccnc23)c2nccnc2c1	–	–	–	–	–	61	52	90
CCC(=O)N1CCN=C1SCc1c(F)cccc1Cl	·	–	–	–	–	–	·	·
O=C(N/N=C/c1ccccn1)c1cc(-c2ccc(Cl)cc2)nc2ccccc12	–	–	–	62	61	76	–	·
CCN1C(=O)[C@H]2[C@@H](c3ccc(-c4cccc(Cl)c4)c(OC)c3)N[C@@](Cc3ccccc3)(C(=O)OC)[C@H]2C1=O	–	–	–	–	–	52.3	–	54.3
COc1ccc(CN([C@H](C)CO)S(=O)(=O)N(Cc2ccccc2)[C@H](CO)C(C)C)cc1	–	–	–	·	·	–	·	·
O=C(CSc1nc2c(oc3ccccc32)c(=O)n1CC1CCCO1)NCc1ccccc1 (stereo unspecified)	–	–	–	–	–	66	–	·
COc1ccccc1C1CC(=O)Nc2cc(C)c(C)cc21 (stereo unspecified)	–	–	–	–	–	60	55	60
O=C(Nc1ccccc1)c1ccccc1OCc1cccc([N+](=O)[O-])c1	–	–	–	–	–	–	·	·
Cc1ccc(C)c2sc(N3CCN(C(=O)c4ccc([N+](=O)[O-])o4)CC3)nc12	–	–	–	65.4	–	90.2	50.8	54.9
COc1ccc(OCC(=O)N/N=C/c2cccc3cccnc23)cc1	–	–	–	–	–	–	·	·
Cc1cc(C)cc(NC(=O)C(Sc2ncnc3ccccc23)c2ccccc2)c1 (stereo unspecified)	–	–	–	–	–	–	·	·
COc1ccc(CN(C2CC2)S(=O)(=O)c2ccccc2Br)cc1	·	–	·	·	·	51	–	·
Cc1ccc(S(=O)(=O)CCC(=O)N(CCCN2CCOCC2)c2nc3ccccc3s2)cc1	·	–	–	–	–	63.8	–	·
CCN1C(=O)CC(C(=O)Nc2ccc(F)cc2)SC1=Nc1cccc(OC)c1 (stereo unspecified)	–	–	–	–	–	–	·	·
Cn1c(C(=O)NCC2CCCO2)cc2c(=O)n(C)c3ccccc3c21 (stereo unspecified)	–	–	–	–	–	–	·	·
Oc1ccc(C[C@@H]2CNCCN2CCCCC2CCCCC2)cc1	–	–	–	–	–	57	–	·
CCNc1ccc(C(=O)OCC)cc1NC(=O)c1cccc(N(C)C)c1	·	–	·	–	–	58	54	65
CN1CCN(c2ccccc2NC(=O)c2ccc(N3CCCCC3)c([N+](=O)[O-])c2)CC1	–	–	·	–	–	–	·	·
CC(=O)Nc1ccc(Sc2ccc([N+](=O)[O-])o2)cc1	·	–	·	·	·	·	·	·
CCc1ccc2[nH]c3nc(SCc4nnc(-c5ccc(C)cc5)o4)nnc3c2c1	–	–	–	–	–	70.1	–	·
O=C(NN=C1CCCC1)c1ccc(Cl)cc1	–	–	–	–	–	–	·	·
O=C(CN1CCCC1)Nc1ccc(-c2nc3cc(NC(=O)CN4CCCC4)ccc3o2)cc1	–	–	–	–	?	92	64	52
CCOc1cc(/C=N/NC(=O)C(=O)N/N=C/c2ccc(O)c(OCC)c2)ccc1O	–	–	–	–	–	–	·	·
CCN(CC)Cc1c(O)ccc2c1O/C(=C\C=C\c1ccccc1)C2=O	105	–	109	–	–	98	71	–
SMILES	Beta apoptosis	MPTP inh	CSC inhib	SKKanGAS inh	Calb FLC	Mdm2 MdmX PPI	Mdm2 MdmX conf	FLuc counter
Cc1ccc(NC(=O)O/N=C/c2c(C)nn(C(C)(C)C)c2C)cc1Cl	–	–	–	–	–	79.5	91.8	54.0
COc1ccc(-c2ccc3c(c2)S(=O)(=O)c2cccc(C(=O)NC4CC4)c2C3=O)cc1OC	–	–	–	·	·	72	52	46
Cc1cccc([C@@H]2[C@@H]3C(=O)N(Cc4ccccc4)C(=O)[C@@H]3[C@]3(C)C(=O)N(c4ccc(C(F)(F)F)cc4)C(=O)N23)c1	–	–	–	–	–	83.8	74.5	–
COc1ccc([C@@H]2[C@@H]3C(=O)N(C(C)(C)C)C(=O)[C@@H]3[C@]3(CC(C)C)C(=O)N(c4ccc(C(F)(F)F)cc4)C(=O)N23)cc1	–	–	–	–	–	74	76	–
O=C(NNC(=O)c1cccc2ccccc12)c1ccccc1O	–	–	–	–	–	52	42	60
Brc1nc(-c2ccccc2)nc(-c2ccccc2)c1Br	–	–	–	–	–	79.0	–	·
CCOC(=O)C1(CCOc2ccccc2)CCN(Cc2ccc(NC(C)=O)cc2)CC1	–	–	–	–	–	–	·	·
O=c1c(Cl)nc2cc(Cl)ccc2n1CCNc1ncc(C(F)(F)F)cc1Cl	–	–	–	–	–	96.8	43.4	–
COc1ccc(CCn2c(NN)nc3c2c(=O)[nH]c(=O)n3C)cc1	–	–	–	–	–	57.5	50.2	67.3
CCOc1ccc2nc(-c3ccccc3)nc(SCC(=O)Nc3ncc(C)s3)c2c1	–	–	–	–	–	74.9	–	·
CCCN(CCC)S(=O)(=O)c1ccc(C(=O)Nc2nnc(CSC)o2)cc1	–	–	–	–	–	–	·	·
Cc1noc(-c2ccc(Cl)cc2)c1C(=O)O/N=C(\N)c1ccc(C(C)(C)C)cc1	–	–	171	–	–	100	98	60
O=C1N/C(=N\N=C\c2cccs2)SC1Cc1cccc(Cl)c1Cl (stereo unspecified)	–	–	–	–	–	83	62	58
NC(=O)[C@@H]1CC2(CC(c3cccc(NC(=O)CC(c4ccccc4)c4ccccc4)c3)=NO2)CN1C(=O)c1ccc(Cl)cc1 (stereo partly specified)	–	–	–	–	–	52	–	·
O=C(Nc1nnc(-c2cccs2)o1)c1cccc(Oc2ccccc2)c1	–	–	–	·	·	54.9	–	·
CC(C)N1CCc2c(sc(NC(=O)c3ccc([N+](=O)[O-])o3)c2C(N)=O)C1	–	–	–	?	–	88.7	94.0	–
Cc1ccc(NC(=O)CN(C)C(=O)COc2ncnc3ccc(Br)cc23)cc1	–	–	–	·	·	–	·	·
CC1(C)C2CCC1(C)C(OC(=O)CNc1ccccc1)C2 (stereo unspecified)	–	–	–	–	–	–	·	·
CC(=O)c1ccc(N2CCN(C(=O)c3ccc(NC(=O)C4CCCO4)cc3)CC2)cc1 (stereo unspecified)	–	–	·	–	–	–	·	·
CCOc1cc(C2C3=C(CC(C)(C)CC3=O)OC3=C2C(=O)CC(C)(C)C3)cc([N+](=O)[O-])c1O	–	–	–	–	–	–	·	·

High-throughput results (PubChem BioAssay)
